We go through 13 compounds from PubChem BioAssay.

Active and inactive are the calls of the source.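 How the source made its calls, unless noted: active means percent response above 42, roughly 3 SD of non-fluorescent test compounds; inactive means the rest.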

Assay [1] is described as follows: inhibitors of CD8+ T cell-vesicle binding, pilot screen, LFA-1/ICAM-1 modulator project, MLPCN validation set, flow cytometry (AID 2523;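 active means response below a set limit, under 55% cells CD8-positive and vesicle-bound, and CD8 cells' 90th-percentile brightness under 279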;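 on vesicle binding response: mean PE anti-B7-1 fluorescence of CD8+ cells relative to row control; 100% = QL9-loaded vesicles with DMSO vehicle in the same plate row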). To be noted: 2C mouse CD8+ T cells, at 7 µM, stronger effect = lower value; double positive events: measured here: CD8+/vesicle+ event percentage.
The target of assay [2] is Integrin beta-1 (Homo sapiens) + Integrin alpha-4 (Homo sapiens) (UniProt P13612+P05556). Put plainly: inhibition of HUTS-21 binding to VLA-4, pilot screen, VLA-4 allosteric modulator project, U937 cells, HUTS-21 mAb, flow cytometry, validation set (AID 2674;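 active means inhibition above 50%, about 3 SD of the validation set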;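 further: antibody binding induced by the VLA-4 ligand LDV present at three times its Kd; 0% = LDV ligand with antibody and no compound and 100% = antibody without LDV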). To be noted: HUTS-21 LIBS mAb binding, at 6.7 µM, stronger effect = higher value, binding induced by LDV ligand.
Assay [3] can be described thus: superoxide lowering in aged yeast cells, pilot screen, validation compound set (AID 2706;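 active means superoxide response below 65% of plate, a cut near 3 SD across the whole screen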;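 further: yeast exposed to compound for one week at 30 degrees C before staining; 100% = mean of all compound wells on the same plate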). To be noted: S. cerevisiae aging, superoxide DHE fluorescence; at 10 µM, stronger effect = lower value.
In assay [4] the target is Beta-adrenergic receptor kinase 1 (Homo sapiens) (UniProt P25098). Put plainly: GRK2 binders displacing RNA aptamer, biochemical, validation, human GRK2, bead flow cytometry (AID 488806;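 active means aptamer binding inhibition above 30%, about 3 SD of noise from non-fluorescent compounds; inactive means inhibition at or below 30%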). The note with it: bead-bound GRK2, FAM-aptamer displacement, at 10 µM, stronger effect = higher value. In general terms: Flow cytometry measures light scatter and fluorescence of single cells or particles in a stream.

For assay [5], the target named is Beta-2 adrenergic receptor (Homo sapiens) (UniProt P07550). Put plainly: beta2AR agonists driving receptor internalization, pilot screen, cell-based, FAP fluorogen, flow cytometry, validation set (AID 504459).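 Further: agonist-driven loss of surface beta2AR via internalization measured by FAP dye flow cytometry.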 The note with it: Am2.2-beta2AR cells, FAP surface receptor flow cytometry; at 10 µM; stronger effect = higher value.
Assay [6] deals with AP-2 complex subunit beta (Homo sapiens) (UniProt P63010). Briefly: inhibitors of arrestin peptide binding to AP2, pilot screen, biochemical, validation set, GST-AP2 beads, flow cytometry (AID 504541;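 active means inhibition above 54%, about 3 SD of non-fluorescent compounds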;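 further: AP2 carries R879A mutation and is captured from E. coli lysate; bead-bound FITC arrestin peptide fluorescence measuring arrestin peptide binding to AP2; 0% = DMSO wells and 100% = excess unlabeled arrestin peptide control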). The note with it: FITC arrestin peptide, at 10 µM, stronger effect = higher value, AP2 beta2 appendage fragment, R879A mutant.
The nature of assay [7]: yeast V-ATPase proton transport modulators, S. cerevisiae, pHLuorin, HTS validation (AID 504600; in the data active means response above about 15%;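 further: plate controls were DMSO for no effect and reference compound for full effect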). The note with it: S. cerevisiae pHLuorin cytosolic pH, at 10 µM, stronger effect = higher value.
Assay [8] has as its system anti-desmoglein-3 scFv antibody binding to human DSG3. Put plainly: inhibitors of anti-DSG3 scFv binding to DSG3, pilot screen, biochemical, validation compound set, bead-based, flow cytometry (AID 588368;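 active means binding below the plate cutoff, the plate median minus 3 SD, with a reading above zero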;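 further: signal is the median channel fluorescence of bead-bound GFP antibody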). To be noted: Protein G beads, DSG3-Fc, scFv-GFP binding, at 10 µM, stronger effect = lower value.
The nature of assay [9]: inhibitors of fungal efflux pumps CDR1, CDR2, MDR1, pilot screen, validation compound set, multiplex, phenotypic (AID 588506;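 active means efflux inhibition above 0.42, the validation set average plus 4 SD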;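 further: Nile Red retained in cells so higher fluorescence means more efflux inhibition; 0 = negative control wells and 1 = enniatin B 25 µM full block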). To be noted: S. cerevisiae pump-expressing triplex, Nile Red efflux flow cytometry; at 10 µM; stronger effect = higher value; the pumps come from Candida albicans.
In assay [10] the target is ATP-binding cassette sub-family B member 6 (Homo sapiens) (UniProt Q9NP58). Put plainly: ABCB6 transporter inhibitors, pilot screen, K562-ABCB6 cells, flow cytometry, validation set (AID 588550;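 active means inhibition above the screen-wide mean plus 3 SD, about 51%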;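 further: 0% = DMSO wells and 100% = benzethonium chloride 70 µM positive control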). To be noted: K562-ABCB6 porphyrin accumulation, 1 h, at 10 µM, stronger effect = higher value.
The nature of assay [11]: promoters of myeloid differentiation in arrested cells, primary screen, cell-based, GFP/MAC1 double positive, flow cytometry, validation set (AID 588685;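 active means differentiation response of at least 50%, scaled between solvent and reference control, from cells with both markers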;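 further: compound exposure lasts four days before antibody staining and flow analysis; 0% = DMSO wells and 100% = 5 µM fulvestrant positive control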). To be noted: ER-HoxA9 marrow cells, stronger effect = higher value, normalized: vehicle 0, fulvestrant 100.

ATP-binding cassette sub-family B member 6 (Homo sapiens), sequence (Q9NP58 whole entry, looked up): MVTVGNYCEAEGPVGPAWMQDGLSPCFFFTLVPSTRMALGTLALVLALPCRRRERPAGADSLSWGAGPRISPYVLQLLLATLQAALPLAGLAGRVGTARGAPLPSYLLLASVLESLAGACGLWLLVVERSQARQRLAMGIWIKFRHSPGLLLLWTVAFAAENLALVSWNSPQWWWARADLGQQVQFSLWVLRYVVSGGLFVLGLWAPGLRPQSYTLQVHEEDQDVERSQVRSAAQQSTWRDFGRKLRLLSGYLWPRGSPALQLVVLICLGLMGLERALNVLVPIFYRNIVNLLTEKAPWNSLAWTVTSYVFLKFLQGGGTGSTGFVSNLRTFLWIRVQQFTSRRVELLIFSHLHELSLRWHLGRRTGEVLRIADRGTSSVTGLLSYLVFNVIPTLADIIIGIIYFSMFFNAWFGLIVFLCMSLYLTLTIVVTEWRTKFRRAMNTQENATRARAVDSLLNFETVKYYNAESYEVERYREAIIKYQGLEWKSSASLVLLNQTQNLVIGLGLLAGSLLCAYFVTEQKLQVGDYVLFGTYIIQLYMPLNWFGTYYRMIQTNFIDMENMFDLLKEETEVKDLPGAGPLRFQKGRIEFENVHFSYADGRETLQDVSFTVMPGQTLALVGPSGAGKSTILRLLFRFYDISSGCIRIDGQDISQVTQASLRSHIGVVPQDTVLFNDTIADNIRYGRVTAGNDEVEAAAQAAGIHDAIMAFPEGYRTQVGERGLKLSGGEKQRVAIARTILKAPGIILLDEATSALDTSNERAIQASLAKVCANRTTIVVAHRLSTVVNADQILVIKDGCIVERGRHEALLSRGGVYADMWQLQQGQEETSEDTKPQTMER
Beta-adrenergic receptor kinase 1 (Homo sapiens), sequence (P25098 whole entry, looked up): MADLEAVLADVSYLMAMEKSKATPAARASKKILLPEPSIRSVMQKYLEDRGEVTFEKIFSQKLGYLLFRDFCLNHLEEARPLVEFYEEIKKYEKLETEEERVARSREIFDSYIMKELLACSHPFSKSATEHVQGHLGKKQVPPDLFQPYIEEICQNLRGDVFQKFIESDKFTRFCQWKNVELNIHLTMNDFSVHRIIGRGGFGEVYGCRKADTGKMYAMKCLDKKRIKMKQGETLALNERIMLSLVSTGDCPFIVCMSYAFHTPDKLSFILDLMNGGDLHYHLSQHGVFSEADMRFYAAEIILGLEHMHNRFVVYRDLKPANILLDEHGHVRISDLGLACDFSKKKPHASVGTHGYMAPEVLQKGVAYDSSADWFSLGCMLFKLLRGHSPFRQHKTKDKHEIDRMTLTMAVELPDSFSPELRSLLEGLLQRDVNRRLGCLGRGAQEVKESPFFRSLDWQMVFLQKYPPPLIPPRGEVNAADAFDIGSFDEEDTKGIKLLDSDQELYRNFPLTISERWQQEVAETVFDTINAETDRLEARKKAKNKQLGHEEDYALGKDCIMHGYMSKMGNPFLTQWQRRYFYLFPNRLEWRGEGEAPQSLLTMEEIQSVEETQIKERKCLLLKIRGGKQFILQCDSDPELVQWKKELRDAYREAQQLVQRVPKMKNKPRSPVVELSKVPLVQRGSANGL
Integrin beta-1 (Homo sapiens) + Integrin alpha-4 (Homo sapiens), sequence (P05556 whole entry, looked up): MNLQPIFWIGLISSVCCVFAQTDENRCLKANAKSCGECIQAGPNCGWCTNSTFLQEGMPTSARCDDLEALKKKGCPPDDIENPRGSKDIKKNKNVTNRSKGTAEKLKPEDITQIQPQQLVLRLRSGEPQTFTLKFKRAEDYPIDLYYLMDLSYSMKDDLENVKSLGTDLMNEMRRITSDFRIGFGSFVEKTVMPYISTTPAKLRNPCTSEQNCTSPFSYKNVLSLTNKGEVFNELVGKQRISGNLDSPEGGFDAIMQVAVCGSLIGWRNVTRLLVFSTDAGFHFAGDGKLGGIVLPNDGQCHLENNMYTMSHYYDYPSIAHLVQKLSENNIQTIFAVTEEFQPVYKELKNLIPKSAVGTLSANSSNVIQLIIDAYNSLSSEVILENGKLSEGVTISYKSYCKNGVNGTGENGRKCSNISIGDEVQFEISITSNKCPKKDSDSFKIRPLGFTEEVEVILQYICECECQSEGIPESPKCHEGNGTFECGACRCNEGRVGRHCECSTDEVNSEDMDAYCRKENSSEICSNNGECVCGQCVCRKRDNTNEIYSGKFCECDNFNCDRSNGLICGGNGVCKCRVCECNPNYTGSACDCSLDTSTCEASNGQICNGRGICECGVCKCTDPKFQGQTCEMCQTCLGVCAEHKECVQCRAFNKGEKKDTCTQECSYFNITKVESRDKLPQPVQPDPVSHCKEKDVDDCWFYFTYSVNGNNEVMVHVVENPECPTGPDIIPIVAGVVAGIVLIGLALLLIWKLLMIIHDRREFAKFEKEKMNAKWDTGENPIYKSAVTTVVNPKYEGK
Integrin beta-1 (Homo sapiens) + Integrin alpha-4 (Homo sapiens), sequence (P13612 whole entry, looked up): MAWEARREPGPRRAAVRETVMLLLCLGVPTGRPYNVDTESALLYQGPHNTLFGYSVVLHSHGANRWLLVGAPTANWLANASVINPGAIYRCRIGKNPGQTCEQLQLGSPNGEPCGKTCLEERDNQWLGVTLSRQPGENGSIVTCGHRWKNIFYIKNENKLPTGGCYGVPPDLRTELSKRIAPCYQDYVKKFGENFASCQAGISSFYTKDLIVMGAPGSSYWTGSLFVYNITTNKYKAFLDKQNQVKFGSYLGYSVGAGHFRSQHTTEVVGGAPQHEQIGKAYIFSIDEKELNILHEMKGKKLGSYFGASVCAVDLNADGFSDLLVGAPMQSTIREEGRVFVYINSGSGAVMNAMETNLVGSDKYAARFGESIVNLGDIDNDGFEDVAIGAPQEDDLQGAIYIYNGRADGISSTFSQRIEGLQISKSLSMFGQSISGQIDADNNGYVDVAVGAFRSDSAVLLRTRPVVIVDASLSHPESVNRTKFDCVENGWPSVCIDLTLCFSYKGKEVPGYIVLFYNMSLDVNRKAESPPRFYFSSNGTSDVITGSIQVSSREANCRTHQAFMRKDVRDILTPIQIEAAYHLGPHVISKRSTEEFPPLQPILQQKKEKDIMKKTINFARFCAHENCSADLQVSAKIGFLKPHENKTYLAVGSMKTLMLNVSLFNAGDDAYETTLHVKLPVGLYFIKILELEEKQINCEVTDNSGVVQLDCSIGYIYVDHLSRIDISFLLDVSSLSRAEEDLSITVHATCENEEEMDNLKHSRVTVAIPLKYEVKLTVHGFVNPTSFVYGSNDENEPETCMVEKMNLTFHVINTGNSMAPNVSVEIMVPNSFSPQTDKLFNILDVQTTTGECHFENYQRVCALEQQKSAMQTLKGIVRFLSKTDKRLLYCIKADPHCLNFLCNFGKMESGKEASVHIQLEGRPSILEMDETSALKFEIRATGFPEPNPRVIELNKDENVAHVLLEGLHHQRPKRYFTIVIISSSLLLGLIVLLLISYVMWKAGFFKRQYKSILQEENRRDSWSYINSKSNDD
AP-2 complex subunit beta (Homo sapiens), sequence (P63010 whole entry, looked up, the tested form may be a part, one chain of several): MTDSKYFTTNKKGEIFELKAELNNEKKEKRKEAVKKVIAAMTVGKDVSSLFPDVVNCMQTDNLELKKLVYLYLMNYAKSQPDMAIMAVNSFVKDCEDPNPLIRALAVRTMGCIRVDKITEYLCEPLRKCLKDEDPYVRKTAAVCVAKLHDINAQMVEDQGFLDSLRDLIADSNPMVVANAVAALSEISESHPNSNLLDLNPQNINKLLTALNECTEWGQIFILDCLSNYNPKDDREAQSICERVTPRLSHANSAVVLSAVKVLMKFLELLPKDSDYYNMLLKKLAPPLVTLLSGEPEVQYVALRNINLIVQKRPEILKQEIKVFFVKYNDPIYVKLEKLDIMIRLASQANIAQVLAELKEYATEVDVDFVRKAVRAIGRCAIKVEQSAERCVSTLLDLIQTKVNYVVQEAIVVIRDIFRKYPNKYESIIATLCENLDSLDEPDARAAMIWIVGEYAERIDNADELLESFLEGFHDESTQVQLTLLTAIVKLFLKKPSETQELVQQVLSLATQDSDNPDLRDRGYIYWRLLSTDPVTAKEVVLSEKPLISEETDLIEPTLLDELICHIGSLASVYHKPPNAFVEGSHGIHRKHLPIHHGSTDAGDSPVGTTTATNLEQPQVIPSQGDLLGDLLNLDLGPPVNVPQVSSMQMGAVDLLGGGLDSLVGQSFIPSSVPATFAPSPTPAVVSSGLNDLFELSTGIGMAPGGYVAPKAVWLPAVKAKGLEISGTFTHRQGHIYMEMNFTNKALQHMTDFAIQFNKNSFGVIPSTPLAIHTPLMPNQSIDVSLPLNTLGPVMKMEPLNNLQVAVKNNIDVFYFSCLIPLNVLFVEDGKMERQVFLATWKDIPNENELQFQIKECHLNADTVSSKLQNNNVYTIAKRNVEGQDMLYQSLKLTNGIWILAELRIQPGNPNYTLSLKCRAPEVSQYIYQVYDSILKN
Beta-2 adrenergic receptor (Homo sapiens), sequence (P07550 whole entry, looked up): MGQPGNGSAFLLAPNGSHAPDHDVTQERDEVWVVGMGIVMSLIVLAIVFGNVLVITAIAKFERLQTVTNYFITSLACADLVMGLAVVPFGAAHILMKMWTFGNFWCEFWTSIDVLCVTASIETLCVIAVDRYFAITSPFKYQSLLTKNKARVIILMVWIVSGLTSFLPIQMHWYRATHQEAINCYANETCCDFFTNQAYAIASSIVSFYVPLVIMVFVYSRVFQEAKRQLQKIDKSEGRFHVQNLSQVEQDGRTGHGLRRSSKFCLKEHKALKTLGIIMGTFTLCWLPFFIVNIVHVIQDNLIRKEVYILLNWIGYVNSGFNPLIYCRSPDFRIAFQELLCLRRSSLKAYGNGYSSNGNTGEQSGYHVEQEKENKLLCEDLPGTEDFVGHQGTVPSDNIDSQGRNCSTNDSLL

For `O=C(Nc1ccccc1)c1ccccc1CCc1ccccc1`, the double positive events in assay [1] amounted to 61.3%. Further, in assay [1], the vesicle binding response is 167% (inactive). Further, the values for the inhibition in assay [2], in assay [6] and in assay [10] were 6.95% (inactive), 9.22% (inactive) and 0% (inactive), respectively. The superoxide response (% of plate) in assay [3] was 90.9% (inactive). For the same compound, the aptamer binding inhibition in assay [4] was 5% (inactive). In addition, the response in assay [5] was 46.6% (active); in assay [7], -1.57% (inactive). Besides, the binding (% of control) in assay [8] was 95.3% (inactive). Besides, in assay [9], the efflux inhibition (fraction of control) is -0.12 (inactive). The differentiation response in assay [11] was -0.18% (inactive).
In assay [1], `COc1ccccc1-c1c(C(F)(F)F)oc2cc(OC(=O)c3ccc([N+](=O)[O-])cc3)ccc2c1=O` showed a double positive events of 61.5%. Further, the vesicle binding response in assay [1] is 160% (inactive). For the same compound, the results for the inhibition in [2], in assay [6] and in assay [10] were -1.97% (inactive), -4.55% (inactive) and 1% (inactive), respectively. For the same compound, the superoxide response (% of plate) in assay [3] is 49.2% (active). In assay [4], the aptamer binding inhibition was 2% (inactive). For the same compound, the values for the response in assay [5] and in assay [7] were -19.4% (inactive) and 1.11% (inactive), respectively. The binding (% of control) in assay [8] was 99.3% (inactive). Further, the efflux inhibition (fraction of control) in assay [9] was 0.04 (inactive). Besides, in assay [11], the differentiation response is -5.97% (inactive).
For the compound `CCOCc1cc(C)[nH]c(=O)c1C#N`, in [1], the double positive events amounted to 60.2%. For the same compound, the vesicle binding response in assay [1] was 225% (inactive). Also, the figures for the inhibition in assay [2], in [6] and in assay [10] were 3.67% (inactive), -6.13% (inactive) and 7% (inactive), respectively. Also, the superoxide response (% of plate) in assay [3] was 98.3% (inactive). For the same compound, the aptamer binding inhibition in assay [4] is 2% (inactive). The response in assay [5] was 1.78% (inactive); in assay [7], 1.03% (inactive). Besides, in assay [8], the binding (% of control) was 102% (inactive). Further, in [9], the efflux inhibition (fraction of control) was -0.21 (inactive). Also, the differentiation response in [11] was -4% (inactive).
In [1], `COc1cc2ccc(=O)oc2c(O)c1OCC=C(C)C` had a double positive events of 63.7%. Besides, the vesicle binding response in assay [1] was 190% (inactive). For the same compound, the inhibition in assay [2] is -12.9% (inactive); in assay [6], -0.67% (inactive); in [10] it was 10% (inactive). Moreover, the superoxide response (% of plate) in assay [3] is 102% (inactive). Moreover, the aptamer binding inhibition in assay [4] was -1% (inactive). The values for the response in assay [5] and in assay [7] were -9.13% (inactive) and -0.32% (inactive), respectively. For the same compound, the binding (% of control) in assay [8] is 98.2% (inactive). Also, the efflux inhibition (fraction of control) in assay [9] was 0.05 (inactive). In addition, the differentiation response in assay [11] is 7.09% (inactive).
For `CC(C)COc1ccc(Cc2cnc(N)nc2N)cc1`, the double positive events in [1] worked out at 63.9%. For the same compound, the vesicle binding response in [1] is 226% (inactive). Further, the inhibition in assay [2] was 3.67% (inactive); in [6] it was 59.5% (active); in assay [10], 0% (inactive). The superoxide response (% of plate) in assay [3] is 97.9% (inactive). The aptamer binding inhibition in assay [4] was 0% (inactive). For the same compound, the results for the response in [5] and in assay [7] were 5.88% (inactive) and -3.28% (inactive), respectively. For the same compound, the binding (% of control) in assay [8] is 95.5% (inactive). Further, the efflux inhibition (fraction of control) in assay [9] was 0.05 (inactive). In [11], the differentiation response is 76% (active).
Regarding `CCC(=O)Oc1ccc(/C(CC)=C(\CC)c2ccc(OC(=O)CC)cc2)cc1`, in assay [1], the double positive events was found to be 67.2%. Moreover, the vesicle binding response in [1] is 174% (inactive). Moreover, the figures for the inhibition in [2], in assay [6] and in assay [10] were 19.1% (inactive), -4.91% (inactive) and 11% (inactive), respectively. In [3], the superoxide response (% of plate) is 94.7% (inactive). In addition, the aptamer binding inhibition in assay [4] was 3% (inactive). Besides, the results for the response in [5] and in assay [7] were -5.73% (inactive) and 2.77% (inactive), respectively. Also, the binding (% of control) in assay [8] was 84.1% (inactive). The efflux inhibition (fraction of control) in assay [9] was -0.02 (inactive). Moreover, the differentiation response in [11] was -4.09% (inactive).
In assay [1], `CN(C)c1cc(NC(=O)CN2CCOCC2)c2ccccc2n1` had a double positive events of 64.4%. In assay [1], the vesicle binding response was 183% (inactive). Moreover, the inhibition is -9.06% (inactive) in assay [2], -0.56% (inactive) in assay [6] and 15% (inactive) in [10]. Further, the superoxide response (% of plate) in [3] is 96.2% (inactive). Besides, in assay [4], the aptamer binding inhibition is -2% (inactive). The values for the response in assay [5] and in [7] were 2.53% (inactive) and -1.23% (inactive), respectively. Also, the binding (% of control) in [8] is 109% (inactive). Further, the efflux inhibition (fraction of control) in assay [9] was -0.17 (inactive). In addition, in assay [11], the differentiation response is -3.28% (inactive).
The compound `O=c1cc(Cn2ccnc2)c2cc3c(cc2o1)CCC3` had a double positive events in assay [1] of 57.6%. Moreover, the vesicle binding response in [1] is 143% (inactive). Further, the inhibition in [2] was -11.3% (inactive); in assay [6], 8.12% (inactive); in assay [10], 2% (inactive). In assay [3], the superoxide response (% of plate) is 99.2% (inactive). Besides, the aptamer binding inhibition in assay [4] is -2% (inactive). The response was -7.31% (inactive) in [5] and -1.72% (inactive) in assay [7]. The binding (% of control) in assay [8] is 105% (inactive). Also, in [9], the efflux inhibition (fraction of control) is 0.08 (inactive). Also, the differentiation response in assay [11] was 48.8% (inactive).
In assay [1], `CC1(C)C2CCC1(C(=O)O)c1nc3ccccc3nc12` (stereo unspecified) returned a double positive events of 61.8%. In addition, the vesicle binding response in [1] is 372% (inactive). In addition, the inhibition in assay [2] is -1.12% (inactive); in [6] it was 6.26% (inactive); in [10], 20% (inactive). In assay [3], the superoxide response (% of plate) is 72.9% (inactive). Further, the aptamer binding inhibition in assay [4] is 2% (inactive). The results for the response in [5] and in assay [7] were -10.7% (inactive) and 0.59% (inactive), respectively. In [8], the binding (% of control) was 100% (inactive). Moreover, in [9], the efflux inhibition (fraction of control) was 0.04 (inactive). In addition, the differentiation response in assay [11] was -6.96% (inactive).
The compound `COc1cc2c(cc1O)CC[C@@H]1[C@@H]2CC[C@]2(C)[C@@H](O)CC[C@@H]12` showed a double positive events in [1] of 58.8%. For the same compound, the vesicle binding response in assay [1] is 139% (inactive). Moreover, the inhibition was 44.9% (inactive) in assay [2], -5.34% (inactive) in [6] and -1% (inactive) in assay [10]. Besides, in assay [3], the superoxide response (% of plate) is 112% (inactive). Besides, the aptamer binding inhibition in [4] was -7% (inactive). For the same compound, the response in assay [5] is -10.9% (inactive); in assay [7], -4.33% (inactive). For the same compound, the binding (% of control) in assay [8] was 106% (inactive). For the same compound, in assay [9], the efflux inhibition (fraction of control) was 0.04 (inactive). Moreover, the differentiation response in assay [11] is -9.91% (inactive).
Regarding `O=C1N[C@@H](Cc2cnc[nH]2)C(=O)N2CCC[C@@H]12`, in [1], the double positive events stood at 59.8%. Also, in assay [1], the vesicle binding response is 103% (inactive). The inhibition in assay [2] is 12.3% (inactive); in [6] it was -3.62% (inactive); in [10], -2% (inactive). Besides, the superoxide response (% of plate) in assay [3] was 125% (inactive). The aptamer binding inhibition in assay [4] was 2% (inactive). Moreover, the response is 6.03% (inactive) in assay [5] and 6.06% (inactive) in assay [7]. Besides, the binding (% of control) in [8] is 100% (inactive). In assay [9], the efflux inhibition (fraction of control) was -0.07 (inactive). Further, in [11], the differentiation response was -7.5% (inactive).
`COc1ccc(/C=C\C(=O)c2c(O)ccc3c(C)cc(=O)oc23)cc1OC` showed a double positive events in assay [1] of 60.8%. Further, in [1], the vesicle binding response is 182% (inactive). Moreover, the results for the inhibition in assay [2], in assay [6] and in assay [10] were 14.2% (inactive), 60.6% (active) and -4% (inactive), respectively. For the same compound, in assay [3], the superoxide response (% of plate) was 94.3% (inactive). Also, the aptamer binding inhibition in assay [4] is 1% (inactive). Further, the response in assay [5] was 16.8% (inactive); in [7], -0.16% (inactive). For the same compound, the binding (% of control) in assay [8] is 106% (inactive). The efflux inhibition (fraction of control) in [9] is 0.29 (inactive). Further, the differentiation response in assay [11] was -1.05% (inactive).
For `CC(C)C1Cc2[nH]c(=O)c(C(=O)O)cc2CO1` (stereo unspecified), the double positive events in [1] came to 64.9%. The vesicle binding response in [1] was 1810% (inactive). The inhibition in assay [2] is 25.5% (inactive); in assay [6], -1.16% (inactive); in assay [10], 10% (inactive). Further, in assay [3], the superoxide response (% of plate) is 95.9% (inactive). In assay [4], the aptamer binding inhibition is 4% (inactive). Also, the response in assay [5] is -2.38% (inactive); in assay [7] it was -0.04% (inactive). The binding (% of control) in assay [8] is 94.2% (inactive). For the same compound, in assay [9], the efflux inhibition (fraction of control) was -0.1 (inactive). Besides, the differentiation response in assay [11] is 3.18% (inactive).

Usually inhibition stands for the relative decrease from the control value, in per cent.
